Assay [1] concerns the target Bile acid receptor (Homo sapiens) (UniProt Q96RI1). Put plainly: ATG_IR1_CIS: Attagene CIS-FACTORIAL HepG2 Assay for human Nuclear Receptor Subfamily 1 Group H Member 4 (NR1H4), IR1 submotif (AID 2282946). As to conditions: IR1 reporter transcription, actives raise or lower the signal. A digest of the protocol: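 Readout: reporter transcript levels by RT-PCR with fluorescent capillary electrophoresis, from HepG2 cells transiently transfected with multiplexed cis-regulated reporters and dosed 24 h. Gain- or loss-of-signal fitted versus DMSO negative control.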

Assay [2] can be described thus: ATG_ISRE_CIS: Attagene CIS-FACTORIAL HepG2 Assay for human Interferon Regulatory Factor 1 (IRF1) binding to an Interferon-Stimulated Response Element (ISRE) (AID 2282948). As to conditions: HepG2 ISRE cis-reporter (Attagene), mRNA transcription readout; actives raise or lower the signal. The gist of the method: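 Signal reflects induction or loss of ISRE-linked reporter mRNA in transiently transfected HepG2 cells after a 24 h treatment, detected by fluorescent RT-PCR fragments on capillary electrophoresis and normalised to DMSO.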

The nature of assay [3]: ATG_M_32_CIS: Attagene CIS-FACTORIAL HepG2 Assay for M32 Transcription Factor (Internal Marker) (AID 2282949).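 Also: background control marker of the multiplexed CIS panel rather than a real target.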 Particulars: HepG2 Attagene cis-factorial M32 reporter, mRNA; actives raise or lower the signal. A digest of the protocol:
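Transient MRTU transfection of HepG2; 24 h compound treatment; TriZol RNA, oligo(dT) RT, reporter PCR, 6-FAM primer extension, HpaI cut, CE. Gain/loss of signal vs DMSO.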

Assay [4] has as its target Hypoxia-inducible factor 1-alpha (Homo sapiens) (UniProt Q16665). The experiment in a line: ATG_HIF1a_CIS: Attagene CIS-FACTORIAL HepG2 Assay for human Hypoxia Inducible Factor 1 (HIF1A) (AID 2282951). Particulars: HepG2 Attagene cis-factorial HIF1a reporter transcription; actives raise or lower the signal. The gist of the method:
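HepG2 cells transiently transfected with multiple cis-regulated reporter transcription units measure endogenous transcription factor activity. After 24 h exposure, reporter mRNA is quantified by RT-PCR with 6-FAM labelling, HpaI digestion and capillary electrophoresis. Bidirectional fitting against DMSO.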

The target in assay [5] is Hepatocyte nuclear factor 6 (Homo sapiens) (UniProt Q9UBC0). The experiment in a line: ATG_HNF6_CIS: Attagene CIS-FACTORIAL HepG2 Assay for human Hepatocyte Nuclear Factor 6 (HNF6) (AID 2282952). Particulars: HepG2 Attagene cis-factorial HNF6 reporter transcription; actives raise or lower the signal. The gist of the method:
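First, HepG2 cells were transfected with the multiplexed cis reporter library and dosed with chemical for 24 h. Next, RNA was reverse-transcribed, PCR-amplified and fluorescently labelled. Finally, HpaI-digested fragments were read by capillary electrophoresis.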

Assay [6] has as its target Heat shock factor protein 1 (Homo sapiens) (UniProt Q00613). Put plainly: ATG_HSE_CIS: Attagene CIS-FACTORIAL HepG2 Assay for human Heat Shock Transcription Factor 1 (HSE) (AID 2282953). As to conditions: HepG2 HSE cis-reporter, Attagene RNA transcription; actives raise or lower the signal. The gist of the method:
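HepG2 cells transiently transfected with multiple reporter transcription units under cis-regulatory promoter control, measuring endogenous transcription factor activity. After 24 h chemical exposure, reporter mRNA quantified by RT-PCR, fluorescent labelling, HpaI digestion and capillary electrophoresis; bidirectional fit versus DMSO.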

A short description of assay [7]: ATG_MRE_CIS: Attagene CIS-FACTORIAL HepG2 Assay for human Metal Responsive Element (MRE) (AID 2282954). As to conditions: HepG2 MRE cis-reporter transcription, Attagene multiplex; actives raise or lower the signal. The gist of the method:
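Readout: capillary electrophoresis of 6-FAM-labelled, HpaI-digested RT-PCR reporter products. System: HepG2 cells carrying transient multiplexed cis reporters, dosed 24 h. Analysis: bidirectional fit, DMSO baseline.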

Assay [8] can be described thus: ATG_M_06_CIS: Attagene CIS-FACTORIAL HepG2 Assay for M06 Transcription Factor (Internal Marker) (AID 2282950). Particulars: HepG2 Attagene CIS-FACTORIAL M06 internal marker reporter; actives raise or lower the signal. A digest of the protocol: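 HepG2 cells transiently transfected with cis-regulated multiple reporter transcription units were exposed to chemical for 24 h; reporter mRNA was quantified by RT-PCR, 6-FAM primer labelling, HpaI digestion and capillary electrophoresis, fitted bidirectionally against DMSO.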

A short description of assay [9]: ATG_PBREM_CIS: Attagene CIS-FACTORIAL HepG2 Assay for human Phenobarbital-responsive Enhancer Module (PBREM) (AID 2282955). Particulars: HepG2 PBREM cis-reporter, Attagene multiplexed transcription; actives raise or lower the signal. A digest of the protocol:
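HepG2 cells transiently transfected with multiple cis-regulated reporter units measure endogenous transcription factor activity; 24 h compound exposure. Reporter mRNA quantified by RT-PCR, fluorescent labelling, HpaI digestion and capillary electrophoresis; bidirectional fit versus DMSO.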

The nature of assay [10]: ATG_GRE_CIS: Attagene CIS-FACTORIAL HepG2 Assay for human Glucocorticoid Response Elements (GRE) (AID 2282947). Particulars: HepG2 GRE cis-reporter, Attagene multiplex mRNA; actives raise or lower the signal. The gist of the method: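 HepG2, transient cis-reporter transfection, 24 h. Reporter mRNA: RT-PCR then CE, fluorescence. Fit both directions vs DMSO.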

The source made the active and inactive calls. The calls were made as follows: active = hit-call score of the fitted dose curve at least 0.9, where 1 is the maximum; inactive = score below 0.9.

Chain of Bile acid receptor (Homo sapiens) (Q96RI1 whole entry, looked up): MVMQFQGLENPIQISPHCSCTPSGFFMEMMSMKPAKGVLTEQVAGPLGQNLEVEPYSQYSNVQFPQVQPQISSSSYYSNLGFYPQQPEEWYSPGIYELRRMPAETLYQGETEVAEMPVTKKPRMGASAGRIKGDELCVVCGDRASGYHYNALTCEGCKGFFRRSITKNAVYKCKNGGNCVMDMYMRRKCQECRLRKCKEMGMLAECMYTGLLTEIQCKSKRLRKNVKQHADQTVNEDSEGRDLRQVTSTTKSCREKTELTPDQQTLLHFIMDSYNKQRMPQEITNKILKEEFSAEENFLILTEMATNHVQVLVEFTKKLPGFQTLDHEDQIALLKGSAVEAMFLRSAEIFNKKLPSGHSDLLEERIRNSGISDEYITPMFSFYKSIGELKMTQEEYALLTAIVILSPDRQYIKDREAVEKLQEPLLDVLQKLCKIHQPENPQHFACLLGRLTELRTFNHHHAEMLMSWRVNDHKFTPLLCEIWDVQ
Chain of Hepatocyte nuclear factor 6 (Homo sapiens) (Q9UBC0 whole entry, looked up, the tested form may be a part): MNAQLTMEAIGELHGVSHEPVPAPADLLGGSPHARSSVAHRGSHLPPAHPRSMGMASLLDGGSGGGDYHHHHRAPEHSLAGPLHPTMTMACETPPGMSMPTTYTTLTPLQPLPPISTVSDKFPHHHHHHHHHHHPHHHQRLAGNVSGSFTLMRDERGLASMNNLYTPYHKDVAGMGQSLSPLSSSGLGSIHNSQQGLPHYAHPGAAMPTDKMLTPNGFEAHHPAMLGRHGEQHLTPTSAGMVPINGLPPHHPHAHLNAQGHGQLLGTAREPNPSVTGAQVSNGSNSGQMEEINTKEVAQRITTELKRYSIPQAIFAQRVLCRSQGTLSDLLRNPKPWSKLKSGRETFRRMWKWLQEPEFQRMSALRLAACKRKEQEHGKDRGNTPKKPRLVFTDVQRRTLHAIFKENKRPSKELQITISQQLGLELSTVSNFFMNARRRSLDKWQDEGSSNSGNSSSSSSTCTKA
Chain of Hypoxia-inducible factor 1-alpha (Homo sapiens) (Q16665 whole entry, looked up): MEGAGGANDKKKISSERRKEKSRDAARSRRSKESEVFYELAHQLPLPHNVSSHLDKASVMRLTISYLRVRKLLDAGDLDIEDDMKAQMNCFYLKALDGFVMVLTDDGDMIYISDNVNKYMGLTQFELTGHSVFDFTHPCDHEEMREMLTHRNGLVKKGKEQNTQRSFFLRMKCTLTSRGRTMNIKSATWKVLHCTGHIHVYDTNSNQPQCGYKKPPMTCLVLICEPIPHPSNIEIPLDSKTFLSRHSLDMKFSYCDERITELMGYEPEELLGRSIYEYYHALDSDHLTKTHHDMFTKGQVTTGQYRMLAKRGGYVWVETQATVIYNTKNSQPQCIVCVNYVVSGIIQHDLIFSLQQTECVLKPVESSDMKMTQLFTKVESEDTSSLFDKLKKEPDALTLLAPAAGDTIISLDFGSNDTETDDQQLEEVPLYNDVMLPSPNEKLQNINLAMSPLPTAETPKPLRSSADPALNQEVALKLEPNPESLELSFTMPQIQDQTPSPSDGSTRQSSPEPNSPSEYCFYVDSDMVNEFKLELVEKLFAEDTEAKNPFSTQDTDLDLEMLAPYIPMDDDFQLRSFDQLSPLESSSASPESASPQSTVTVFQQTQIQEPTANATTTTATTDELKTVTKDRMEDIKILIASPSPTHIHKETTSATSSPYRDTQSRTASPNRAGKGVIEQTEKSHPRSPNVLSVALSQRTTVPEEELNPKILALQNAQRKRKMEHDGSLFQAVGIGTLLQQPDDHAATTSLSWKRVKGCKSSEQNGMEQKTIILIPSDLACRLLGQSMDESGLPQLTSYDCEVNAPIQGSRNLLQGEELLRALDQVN
Chain of Heat shock factor protein 1 (Homo sapiens) (Q00613 whole entry, looked up): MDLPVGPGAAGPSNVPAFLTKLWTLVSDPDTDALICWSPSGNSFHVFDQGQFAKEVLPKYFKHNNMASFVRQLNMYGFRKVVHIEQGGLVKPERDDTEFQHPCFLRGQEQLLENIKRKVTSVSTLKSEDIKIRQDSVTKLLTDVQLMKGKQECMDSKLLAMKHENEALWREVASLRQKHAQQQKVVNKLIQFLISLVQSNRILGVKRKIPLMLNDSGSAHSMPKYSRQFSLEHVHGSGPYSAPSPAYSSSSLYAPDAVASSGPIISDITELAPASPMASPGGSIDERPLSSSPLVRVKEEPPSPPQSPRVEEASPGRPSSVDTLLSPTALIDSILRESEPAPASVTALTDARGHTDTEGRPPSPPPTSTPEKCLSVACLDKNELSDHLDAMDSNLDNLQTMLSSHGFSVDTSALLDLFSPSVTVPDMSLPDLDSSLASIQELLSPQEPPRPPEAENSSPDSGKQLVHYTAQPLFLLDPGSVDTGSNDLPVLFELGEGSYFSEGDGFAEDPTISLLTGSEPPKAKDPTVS

`C=CC(=O)NCOCC(C)C`: the molecule was classed as inactive in [1], in [2], in assay [3], in assay [4], in assay [5] and in assay [6]. Also, the result in [7] was inactive.

With `NNc1nc(-c2ccc(N)cc2)cs1`, the molecule was classed as inactive in assay [1], in [2], in assay [3], in assay [8], in assay [4] and in assay [6]. In addition, the result in [9] was inactive.

Take `CCCCCCCCCCCCCC(=O)O`: the molecule was called inactive in assay [1], in assay [2], in assay [3], in assay [5], in assay [7] and in assay [9].

For the molecule `CCCC(C)C=O` (configuration not stated), the molecule was called inactive in assay [1], in assay [2], in assay [3], in assay [8], in assay [4] and in assay [5]. The molecule was called inactive in [6] and in assay [9].

In the case of `CC(=O)/C=C/C1=C(C)CCCC1(C)C`, the call in [1], in assay [2], in assay [3], in [8], in assay [4] and in assay [5] was inactive. Moreover, the molecule was called inactive in assay [6] and in assay [7].

For `COc1cc2ncnc(Nc3cccc(Cl)c3)c2cc1OC`, the molecule was called inactive in assay [1] and in assay [8]. In addition, the values for the AC50 in [2] and in assay [4] were 5.56 µM (active) and 11.4 µM (active), respectively.

In the case of `OC1C(O)C(O)C(O)C(O)C1O` (configuration not stated), the outcome in [1], in [2], in assay [3], in [8], in [4] and in assay [5] was inactive. Besides, the molecule was classed as inactive in assay [6] and in [7].

Regarding `CC(=O)[C@H]1CC[C@H]2[C@@H]3CC=C4C[C@@H](O)CC[C@]4(C)[C@H]3CC[C@]12C`, the molecule was called inactive in assay [1], in assay [3], in assay [8], in assay [4], in [5] and in assay [6]. For the same molecule, the call in assay [7] and in [9] was inactive. Moreover, the AC50 in assay [2] is 36 µM (active).

`CCCCO`: the molecule was called inactive in [1], in assay [2], in [3], in assay [8], in [4] and in [5]. In addition, the result in [6] and in [7] was inactive.

In the case of `CC1=CCC2C(C1)C2(C)C` (configuration not stated), the molecule was called inactive in [1], in assay [2], in assay [3], in [4], in [5] and in assay [9].

For `O=Nc1ccc(Nc2ccccc2)cc1`, the AC50 in assay [1] is 13.7 µM (active); in assay [2], 25.4 µM (active); in assay [6], 27.8 µM (active); in [7], 20 µM (active); in assay [9] it was 59.3 µM (active). Also, the call in assay [3] and in assay [8] was inactive.

For the molecule `C=C(C)C(=O)OCc1ccccc1`, the outcome in [1], in assay [2], in assay [3], in assay [8], in assay [5] and in [7] was inactive. Further, the outcome in [9] was inactive.

In the case of `CC(=O)Nc1ccccc1O`, the outcome in assay [1], in [2], in assay [3], in [8], in assay [4] and in assay [6] was inactive. Besides, the molecule was called inactive in assay [7] and in [9].

Turning to `CN(CCOc1ccc(CC2SC(=O)NC2=O)cc1)c1ccccn1` (configuration not stated), the call in [1], in assay [2], in assay [3], in assay [8], in assay [4] and in assay [5] was inactive. Also, the molecule was classed as inactive in [6] and in assay [7]. Moreover, the AC50 in [9] was 66.1 µM (active).

Turning to `O=C(O)Cc1cccc2ccccc12`, the outcome in [1], in [2], in assay [8], in assay [4], in [5] and in assay [6] was inactive.

`CNCCO`: the molecule was called inactive in assay [1], in assay [2], in assay [3], in assay [8], in [4] and in assay [5]. Besides, the call in assay [6] and in [7] was inactive.

Regarding `CCCCNC(=O)NS(=O)(=O)c1ccc(C)cc1`, the result in assay [1], in assay [2], in [3], in assay [8], in assay [5] and in assay [6] was inactive. Further, the molecule was classed as inactive in [7].

With `O=c1[nH]nnc2ccccc12`, the molecule was called inactive in [1], in [2], in [3], in assay [8], in assay [4] and in assay [5]. Also, the call in [6], in assay [7] and in assay [9] was inactive.

Regarding `CC1CCC2CC1C2(C)C` (configuration not stated), the result in assay [1], in assay [2], in assay [3], in [8], in assay [4] and in assay [5] was inactive. Moreover, the outcome in assay [6], in assay [7] and in [9] was inactive.

As for `C#C[C@]1(O)CC[C@H]2[C@@H]3CCC4=Cc5oncc5C[C@]4(C)[C@H]3CC[C@@]21C`, the concentration at half-maximal activity (AC50) in [1] is 23.5 µM (active); in assay [2], 31.2 µM (active); in assay [7], 27.3 µM (active).

`c1ccc(CCCc2ccccn2)cc1`: the call in assay [1], in assay [2], in assay [3], in assay [8], in assay [4] and in [6] was inactive. For the same molecule, the AC50 in [7] is 81.5 µM (active); in assay [9], 67 µM (active).

For the molecule `CCCCCCCCCCCCSC`, the molecule was classed as inactive in assay [1], in assay [2], in [3], in assay [8], in [5] and in assay [6]. Moreover, the outcome in [7] and in assay [9] was inactive.

Take `CCN(CC)c1ccc2c(-c3ccccc3C(=O)O)c3ccc(=[N+](CC)CC)cc-3oc2c1`: the half-maximal activity concentration (AC50) in assay [1] was 70.4 µM (active); in assay [2] it was 59.9 µM (active); in assay [4], 154 µM (active); in [6], 178 µM (active). Further, the molecule was classed as inactive in assay [3], in assay [8] and in assay [5].

Turning to `c1ccc2sc(SN(C3CCCCC3)C3CCCCC3)nc2c1`, the result in assay [1], in [2], in assay [3], in assay [8], in assay [5] and in assay [6] was inactive. Further, in assay [9], the result was inactive.

Take `CC(=O)OCC=Cc1ccccc1`: the molecule was classed as inactive in [1], in [2], in assay [3], in assay [8], in [4] and in assay [5]. Also, the molecule was classed as inactive in assay [6], in [7] and in assay [9].

Consider `COc1nc(C)nc(N)n1`, for which the outcome in assay [10], in assay [2], in assay [3], in assay [8], in assay [4] and in [5] was inactive. The result in assay [6] was inactive.

For the molecule `CCCCCCCCCOC(C)=O`, the result in assay [1], in assay [2], in [3], in [8], in [4] and in assay [5] was inactive. Also, the molecule was classed as inactive in [6], in assay [7] and in [9].

Regarding `Sc1nc(S)nc(S)n1`, the molecule was called inactive in [1], in assay [2], in assay [3], in [8], in [4] and in [5]. For the same molecule, the molecule was classed as inactive in assay [6] and in [7].

As to `CCCC/C=C\CCCCCCCCCC=O`, the result in [1], in assay [2], in assay [8], in [4], in assay [5] and in [6] was inactive. In addition, the outcome in assay [7] and in assay [9] was inactive.

As to `O=P(c1ccccc1)(c1ccccc1)c1ccccc1`, the call in [1], in [2], in assay [3], in [8], in [4] and in assay [5] was inactive. For the same molecule, the result in [7] and in [9] was inactive.

Take `CC(=O)Nc1ccc(C)cc1C`: the molecule was called inactive in assay [1], in assay [2], in assay [3], in assay [8], in assay [4] and in assay [5]. Further, in assay [6], the molecule was classed as inactive.

Take `Cc1ccc(Nc2ccc(O)c3c2C(=O)c2ccccc2C3=O)cc1`: the outcome in [1], in assay [2], in assay [3], in assay [8], in [4] and in assay [5] was inactive. The call in assay [6] was inactive.

The values above are taken from PubChem BioAssay (EPA / NIEHS).
